These results are taken from the OligoGym collection.
Also: reference of the scale not given here.

The target in the first assay is PDIA5. The assay can be described thus: pooled miR-30 sensor sort-seq; sequence = guide strand. To be noted: shRNA.
With TTTGACACAGTCAACAGCGGCA, the sensor-assay potency score (higher = more potent) was -0.283.

With TTGCACATGCTGCACCAGGGGG, the sensor-assay potency score (higher = more potent) was -1.31.

TCATACTGGAACAAGAACCGTC showed a sensor-assay potency score (higher = more potent) of 0.647.

Take TTCAACGTAGGAAACTCTGAGA: the sensor-assay potency score (higher = more potent) was -0.249.

The next assay addresses PDLIM4. The description is as above. To be noted: shRNA.
TCACTGCACATGAAGCACTCGG had a sensor-assay potency score (higher = more potent) of -0.799.

Turning to TCAGGATCGATGTGGATCCTGT, the sensor-assay potency score (higher = more potent) is -1.13.

The sequence TAGAGCTTGTCCCGTGCCTTGA returned a sensor-assay potency score (higher = more potent) of -0.615.

AGACAGTGTGAGGTGATCGTGG yielded a sensor-assay potency score (higher = more potent) of -1.1.

TTGTCCATATGGAGATCCCAGG: the sensor-assay potency score (higher = more potent) was -1.39.

Take TTGTGAGGGACTGGAAAGCGAG: the sensor-assay potency score (higher = more potent) is -1.61.

TGAGCTCTGTGCTCTCACCATT displayed a sensor-assay potency score (higher = more potent) of -1.16.

In turn, AAAGAAGTAACCACGCTGCTTG returned a sensor-assay potency score (higher = more potent) of 0.146.

Regarding TCGGAGCCCAGGTCGACTCTGC, the sensor-assay potency score (higher = more potent) was -1.11.

The sequence TACACCGCCACCACGTCGTAGC displayed a sensor-assay potency score (higher = more potent) of -0.286.

Take TGCACATGAAGCACTCGGGATG: the sensor-assay potency score (higher = more potent) was -1.65.

TTGGTCTGCCATCTTCTGGCCC returned a sensor-assay potency score (higher = more potent) of -0.715.

For another assay, the target named is PDP1. The description is as above. To be noted: shRNA.
As to ATGATTGTAATGTCATCTCTGT, the sensor-assay potency score (higher = more potent) amounted to 0.0872.

In turn, TTAGGAGGAATAAACTTGGTAT displayed a sensor-assay potency score (higher = more potent) of -0.0779.

TGAAACTGTATTCATTAGCTTT: the sensor-assay potency score (higher = more potent) was -0.926.

In turn, TATTATAGTAGTATCTTTTTAA came in with a sensor-assay potency score (higher = more potent) of -1.01.

For TTTAAGGATGCTATTGACTTGT, the sensor-assay potency score (higher = more potent) is 0.228.

Sequence TTTTGAAGGTCAATGCTCCATT had a sensor-assay potency score (higher = more potent) of -0.4.

The sequence TATTCATTGTCATTCAACTGGT came in with a sensor-assay potency score (higher = more potent) of -0.478.

In turn, TTGTCATTCAACTGGTCTGGGC returned a sensor-assay potency score (higher = more potent) of -1.11.

Sequence TTGAACTGAACTACAATGATTG yielded a sensor-assay potency score (higher = more potent) of -0.787.

For TGCATTTTCAATCTCTAGCAAA, the sensor-assay potency score (higher = more potent) is -1.4.

In turn, TACAACATGAGAATTGAACTGA gave a sensor-assay potency score (higher = more potent) of 1.04.

With TAGAACTGACATTTTTGCCGTC, the sensor-assay potency score (higher = more potent) was 0.378.

The next assay has as its target PDZD4. Described as above. To be noted: shRNA.
In turn, TCATCCAGGAAGTCATCCCGGT had a sensor-assay potency score (higher = more potent) of -0.501.

In the case of TCGTCGGTCGTCATACCGCTGC, the sensor-assay potency score (higher = more potent) was -0.818.

For TCACTTTGTACTGCTCCTCCGG, the sensor-assay potency score (higher = more potent) was -0.937.

TACACCGTTAATCTGGATGATG came in with a sensor-assay potency score (higher = more potent) of -1.18.

As for TTTGGCTGCAATGCTGTTGGGA, the sensor-assay potency score (higher = more potent) is -0.7.

TTGCAGGCCAAACTTGCGCAGG gave a sensor-assay potency score (higher = more potent) of -1.4.

As for TTCACTTTCCACTCCATGCGCG, the sensor-assay potency score (higher = more potent) was -0.515.

TTGATCTCCAGGAGCTCACGGT came in with a sensor-assay potency score (higher = more potent) of -0.853.

As to TCGTCGTCGGTCGTCATACCGC, the sensor-assay potency score (higher = more potent) was -1.57.

Consider TTTCAGTTTACGAGCACGCAGC, for which the sensor-assay potency score (higher = more potent) was -0.95.

On to TTTTATACAGCTCCACCTCCTC, for which the sensor-assay potency score (higher = more potent) was -1.13.

As to TGTCCTTGTCCGACTTCTCGGG, the sensor-assay potency score (higher = more potent) is -0.294.
